Laboratory results reported in PubChem BioAssay (NCATS).
Several values for one entry are separate records, joined by “and”; a condition that tells them apart may be missing. Identical values can stand only once. Records with an inconclusive call do not appear. The source holds several records for some structures; these can differ, active in one and inactive in another. Activity calls are given as the source filed them. Unless noted, calls follow the shape of the dose curve; as a rule, active = well fitted curve in the direction sought with a large enough effect; inconclusive = small, poorly fitted or top-dose-only effect, or another doubt; inactive = no such curve, though single readings can be large; an effect the other way counts as inactive or inconclusive.

Key:
[1] = biological target: Thioredoxin reductase 1, cytoplasmic (Rattus norvegicus) (UniProt O89049); assay: qHTS Assay for Substrates of Mammalian Selenoprotein Thioredoxin Reductase 1 (TrxR1) (AID 488772);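 also: NADPH fluorescence in the first read after selenite addition and not the 8 min delta; series mostly up to about 57 µM; 0% is about no effect; a drop in NADPH fluorescence below the no-compound background marks a TrxR1 substrate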
Chain of Thioredoxin reductase 1, cytoplasmic (Rattus norvegicus) (O89049 whole entry, looked up): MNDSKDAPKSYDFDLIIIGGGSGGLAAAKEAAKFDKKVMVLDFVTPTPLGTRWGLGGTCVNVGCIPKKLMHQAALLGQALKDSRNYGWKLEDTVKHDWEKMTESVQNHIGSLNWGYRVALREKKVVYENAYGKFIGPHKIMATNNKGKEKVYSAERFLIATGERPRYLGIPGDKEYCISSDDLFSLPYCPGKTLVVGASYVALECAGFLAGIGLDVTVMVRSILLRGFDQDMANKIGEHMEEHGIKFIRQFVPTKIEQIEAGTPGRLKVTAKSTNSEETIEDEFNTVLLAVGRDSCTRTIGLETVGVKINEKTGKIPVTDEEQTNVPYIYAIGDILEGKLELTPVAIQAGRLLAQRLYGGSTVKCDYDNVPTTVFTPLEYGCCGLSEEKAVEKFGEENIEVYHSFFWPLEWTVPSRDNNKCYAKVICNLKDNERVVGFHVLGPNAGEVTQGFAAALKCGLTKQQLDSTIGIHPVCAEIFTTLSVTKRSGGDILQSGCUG
Method in brief: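 Quantitative HTS in Tris-HCl buffer at pH 7.5 with EDTA and Tween-20, using rat TrxR1, 400 uM NADPH and 400 uM selenite (final). A fall in initial NADPH fluorescence relative to background marked substrate behaviour.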

[2] = biological target: Thioredoxin reductase 1, cytoplasmic (Rattus norvegicus) (UniProt O89049); assay: qHTS Assay for Inhibitors of Mammalian Selenoprotein Thioredoxin Reductase 1 (TrxR1) (AID 488773); conditions: Potency: inhibition;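 also: drop in NADPH fluorescence over an 8 min run after selenite addition; series mostly up to about 57 µM; % is scaled to controls: 0 for no effect and ±100 for the full control effect; nearly all actives have a fitted effect of over 40% in size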
Method in brief: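 Steps: enzyme (90 nM) plus NADPH (400 uM final), 5 min at ~22 deg C; compound added, 15 min; selenite (400 uM final) added; fluorescence followed for 8 min. Concentration-response curves derived from the normalized delta values.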

[3] = biological target: M-phase phosphoprotein 8 (Homo sapiens) (UniProt Q99549); assay: qHTS Validation Assay for Inhibitors for MPP8 Chromodomain Interactions with Methylated Histone Tails (AID 488949); also: nearly all actives have a fitted effect of over 55% in size; also: potency is read from the fitted curve at half-maximal effect
Chain of M-phase phosphoprotein 8 (Homo sapiens) (Q99549 whole entry, looked up): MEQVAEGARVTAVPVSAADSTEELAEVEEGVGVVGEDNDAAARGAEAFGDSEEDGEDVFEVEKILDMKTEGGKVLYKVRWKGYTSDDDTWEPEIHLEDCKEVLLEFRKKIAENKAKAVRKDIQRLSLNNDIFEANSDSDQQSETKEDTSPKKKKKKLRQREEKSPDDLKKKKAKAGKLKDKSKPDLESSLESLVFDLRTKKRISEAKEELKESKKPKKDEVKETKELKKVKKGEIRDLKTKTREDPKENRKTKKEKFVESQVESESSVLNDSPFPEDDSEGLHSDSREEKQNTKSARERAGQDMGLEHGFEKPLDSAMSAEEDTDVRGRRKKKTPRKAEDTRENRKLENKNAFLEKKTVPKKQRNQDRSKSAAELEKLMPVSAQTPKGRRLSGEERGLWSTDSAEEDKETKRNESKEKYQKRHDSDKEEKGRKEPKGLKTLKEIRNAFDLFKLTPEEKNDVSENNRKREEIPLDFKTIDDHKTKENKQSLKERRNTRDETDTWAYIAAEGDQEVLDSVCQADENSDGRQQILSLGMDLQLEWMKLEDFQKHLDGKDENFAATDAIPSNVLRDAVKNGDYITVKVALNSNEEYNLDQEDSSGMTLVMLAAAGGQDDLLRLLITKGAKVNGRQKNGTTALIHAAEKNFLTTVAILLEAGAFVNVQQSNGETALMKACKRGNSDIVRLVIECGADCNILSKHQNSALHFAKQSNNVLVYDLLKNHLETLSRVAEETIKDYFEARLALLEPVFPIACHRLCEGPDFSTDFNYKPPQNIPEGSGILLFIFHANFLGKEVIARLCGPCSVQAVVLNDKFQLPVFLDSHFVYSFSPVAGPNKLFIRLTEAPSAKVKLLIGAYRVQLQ
Method in brief: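 Disruption of the preformed MPP8–trimethyl-H3K9 peptide complex (both 50 nM, 30 min, RT) is measured after 30 min compound exposure, using AlphaScreen proximity beads; aurintricarboxylic acid titration serves as plate control.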

[4] = biological target: Methanococcus maripaludis chaperonin (MmCpn) (UniProt Q6LX38); assay: High-Throughput Screening for Modulators of Cytosolic Chaperonin Activity: MmCpn Primary Screen (AID 488978);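 also: 50 nM MmCpn enzyme hydrolysing 30 µM ATP at 37 °C; 0% is about no effect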
Method in brief: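 Measures ATPase turnover of the M. maripaludis chaperonin (50 nM final) against 30 uM ATP over 10 min at 37C, with compound added 5 min beforehand at room temperature. ADP is quantified by HTRF immunodetection.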

[5] = biological target: Transient receptor potential cation channel subfamily V member 1 (Homo sapiens) (UniProt Q8NER1); assay: HTS Assay for Compounds that Act as Enhancers of the Vanilloid Receptor 1 (AID 488979); also: 0% is about no effect
Chain of Transient receptor potential cation channel subfamily V member 1 (Homo sapiens) (Q8NER1 whole entry, looked up): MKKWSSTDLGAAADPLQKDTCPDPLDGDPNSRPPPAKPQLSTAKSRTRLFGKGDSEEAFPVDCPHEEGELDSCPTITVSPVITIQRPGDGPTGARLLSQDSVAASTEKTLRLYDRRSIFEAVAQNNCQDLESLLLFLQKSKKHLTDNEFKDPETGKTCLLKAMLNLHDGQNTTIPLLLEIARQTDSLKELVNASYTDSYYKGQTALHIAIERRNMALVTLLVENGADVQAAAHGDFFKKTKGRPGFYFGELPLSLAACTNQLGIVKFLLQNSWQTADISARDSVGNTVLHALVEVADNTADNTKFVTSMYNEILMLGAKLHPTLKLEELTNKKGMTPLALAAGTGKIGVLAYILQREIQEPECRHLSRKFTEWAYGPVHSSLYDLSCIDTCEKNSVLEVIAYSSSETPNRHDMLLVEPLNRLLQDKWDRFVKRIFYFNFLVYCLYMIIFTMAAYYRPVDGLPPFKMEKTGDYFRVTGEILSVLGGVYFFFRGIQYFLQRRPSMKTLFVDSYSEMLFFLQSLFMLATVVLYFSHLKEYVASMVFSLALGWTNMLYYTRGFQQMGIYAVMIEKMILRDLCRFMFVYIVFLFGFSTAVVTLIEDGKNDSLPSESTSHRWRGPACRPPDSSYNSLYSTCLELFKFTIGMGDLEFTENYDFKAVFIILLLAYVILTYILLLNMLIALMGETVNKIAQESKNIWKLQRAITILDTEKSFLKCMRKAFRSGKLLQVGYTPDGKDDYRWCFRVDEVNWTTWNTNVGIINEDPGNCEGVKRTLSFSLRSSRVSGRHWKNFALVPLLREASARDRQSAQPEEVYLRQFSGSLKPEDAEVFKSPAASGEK
Method in brief: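 TRPV1-expressing cells loaded with Fluo-8 calcium dye; compounds added and calcium influx read kinetically for 3 min (agonist phase), then capsaicin at EC20 added and read 2 min more for enhancement. Fluorescence ex 480/em 520 nm.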

[6] = biological target: Thyrotropin receptor (Homo sapiens) (UniProt P16473); assay: qHTS Assay for Antagonists of the Thyroid Stimulating Hormone Receptor (AID 488980); also: series mostly up to about 58 µM; 0% is about no effect
Chain of Thyrotropin receptor (Homo sapiens) (P16473 whole entry, looked up): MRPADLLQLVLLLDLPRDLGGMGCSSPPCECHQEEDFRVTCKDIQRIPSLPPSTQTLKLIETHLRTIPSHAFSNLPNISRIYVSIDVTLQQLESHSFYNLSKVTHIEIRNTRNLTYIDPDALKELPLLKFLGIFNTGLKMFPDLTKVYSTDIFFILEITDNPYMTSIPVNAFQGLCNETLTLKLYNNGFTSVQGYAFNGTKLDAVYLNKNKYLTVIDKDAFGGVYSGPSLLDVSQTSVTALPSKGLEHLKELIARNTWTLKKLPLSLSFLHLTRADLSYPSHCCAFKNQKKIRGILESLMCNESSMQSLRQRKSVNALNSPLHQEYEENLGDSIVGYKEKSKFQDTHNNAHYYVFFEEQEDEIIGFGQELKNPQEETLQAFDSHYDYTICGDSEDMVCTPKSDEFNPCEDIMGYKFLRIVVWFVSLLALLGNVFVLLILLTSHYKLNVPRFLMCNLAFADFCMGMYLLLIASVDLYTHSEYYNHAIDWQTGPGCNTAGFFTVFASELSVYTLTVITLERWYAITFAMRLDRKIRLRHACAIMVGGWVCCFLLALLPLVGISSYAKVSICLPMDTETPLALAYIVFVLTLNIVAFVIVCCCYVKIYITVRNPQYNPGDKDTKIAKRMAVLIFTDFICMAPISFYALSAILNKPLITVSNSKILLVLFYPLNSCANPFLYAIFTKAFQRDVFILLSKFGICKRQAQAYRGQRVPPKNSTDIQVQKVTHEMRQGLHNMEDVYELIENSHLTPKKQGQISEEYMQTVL
Method in brief: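 Cells expressing human TSHR (HEK293) are dispensed in HBSS/HEPES containing 70 uM RO 20-1724, compound is added, then TSH at EC80 (4 nM final). Antibody in lysis buffer follows, 30 minutes at room temperature before HTRF detection.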

[7] = biological target: D(1A) dopamine receptor (Homo sapiens) (UniProt P21728); assay: HTS Assay for Allosteric Agonists of the Human D1 Dopamine Receptor: Primary Screen for Agonists (AID 488981); also: 0% is about no effect
Method in brief: (§1)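 Tetracycline-induced HEK293 T-REx cells force-coupled to calcium signalling were incubated overnight at 30 C and dye-loaded at room temperature. Calcium flux over 180 s after compound addition flagged agonists; a further 180 s read after EC20 dopamine flagged potentiators.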

[8] = biological target: D(1A) dopamine receptor (Homo sapiens) (UniProt P21728); assay: HTS Assay for Allosteric Agonists of the Human D1 Dopamine Receptor: Primary Screen for Potentiators (AID 488982); also: 0% is about no effect
Method in brief: as §1

[9] = Validation screen for small molecules that induce genotoxicity in human embryonic kidney (HEK293T) cells expressing luciferase-tagged ELG1 (AID 493106); also: 0% is about no effect
Method in brief: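 Reporter-gene quantitative HTS in HEK293T cells carrying luciferase-tagged ELG1, whose level climbs under genotoxic stress. Compound exposure lasts 16 hr at 37 °C before luciferase detection.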

[10] = biological target: Thyrotropin-releasing hormone receptor (Homo sapiens) (UniProt P34981); assay: qHTS for Small Molecule Agonists and Allosteric Enhancers of Human TRH Receptor: Validation Screen for Agonists (AID 493127;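 active = calcium activation more than 3 SD above the typical response in the agonist read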;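 also: intracellular calcium rise by fluo-8 fluorescence before TRH EC20 addition; 0% is about no effect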); conditions: TRH receptor agonist cell assay; at 2 µM; stronger effect = higher value
Chain of Thyrotropin-releasing hormone receptor (Homo sapiens) (P34981 whole entry, looked up): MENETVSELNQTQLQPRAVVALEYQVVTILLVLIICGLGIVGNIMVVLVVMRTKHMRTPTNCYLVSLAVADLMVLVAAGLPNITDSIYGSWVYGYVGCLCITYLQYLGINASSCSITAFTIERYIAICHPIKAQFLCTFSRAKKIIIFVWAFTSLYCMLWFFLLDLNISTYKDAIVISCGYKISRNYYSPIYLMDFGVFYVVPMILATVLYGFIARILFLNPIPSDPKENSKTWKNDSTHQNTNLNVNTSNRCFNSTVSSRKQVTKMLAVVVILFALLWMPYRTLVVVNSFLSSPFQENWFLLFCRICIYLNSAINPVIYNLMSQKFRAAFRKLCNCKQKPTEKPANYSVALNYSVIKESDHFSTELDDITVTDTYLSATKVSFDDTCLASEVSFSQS
Method in brief: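 Gq-coupled calcium mobilization in TRHR cells after compound addition, monitored kinetically with fluo-8 dye on an FDSS reader.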

[11] = Nrf2 qHTS screen for inhibitors: Validation (AID 493153; active = well fitted inhibition curve with a large enough effect in the main read-out, with a control signal flat, not every such curve was filed as active); conditions: Potency: luciferase luminescence; viability change: measured here: cytotoxicity max response
Method in brief: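 Dose-response validation uses reporter A549 cells with firefly luciferase under an antioxidant response element. Compounds stay on cells 18-24 h at 37°C, and luminescence indicates Nrf2-driven transcription.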

[12] = Validation screen for small molecules that induce DNA re-replication in SW480 colon adenocarcinoma cells (AID 504364); also: 0% is about no effect
Method in brief: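 Cells are treated 48 hr with test compound, stained 40 min with Hoechst at 37 C, and scanned for nuclear fluorescence; compounds inducing re-replication increase nuclei with elevated intensity.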

[13] = biological target: Flap endonuclease 1 (Homo sapiens) (UniProt P39748); assay: qHTS Validation Assay for the Inhibitors of Human Flap endonuclease 1 (FEN1) (AID 488816); also: % is scaled to controls: 0 for no effect and ±100 for the full control effect
Chain of Flap endonuclease 1 (Homo sapiens) (P39748 whole entry, looked up): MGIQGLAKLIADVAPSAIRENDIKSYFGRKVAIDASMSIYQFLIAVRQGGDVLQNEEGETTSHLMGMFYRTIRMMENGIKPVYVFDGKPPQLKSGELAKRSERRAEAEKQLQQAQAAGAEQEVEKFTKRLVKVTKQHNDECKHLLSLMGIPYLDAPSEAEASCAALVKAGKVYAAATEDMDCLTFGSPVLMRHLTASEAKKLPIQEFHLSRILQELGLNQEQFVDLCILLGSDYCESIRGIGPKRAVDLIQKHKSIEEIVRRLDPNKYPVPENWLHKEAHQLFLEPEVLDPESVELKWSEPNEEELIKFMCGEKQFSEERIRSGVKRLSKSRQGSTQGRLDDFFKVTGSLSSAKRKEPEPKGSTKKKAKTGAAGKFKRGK
Method in brief: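 FEN1, dispensed as a 10 nM reagent, was preincubated with pin-transferred compounds for 15 min at room temperature before substrate was added (50 nM final). Plates were read at 0 and 15 min, and a four-parameter Hill equation was fitted to the concentration-response data.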

[14] = biological target: Chromobox protein homolog 1 (Homo sapiens) (UniProt P83916); assay: qHTS Validation Assay for Inhibitors of HP1-beta Chromodomain Interactions with Methylated Histone Tails (AID 488953); also: nearly all actives have a fitted effect of over 50% in size; also: potency is read from the fitted curve at half-maximal effect
Chain of Chromobox protein homolog 1 (Homo sapiens) (P83916 whole entry, looked up): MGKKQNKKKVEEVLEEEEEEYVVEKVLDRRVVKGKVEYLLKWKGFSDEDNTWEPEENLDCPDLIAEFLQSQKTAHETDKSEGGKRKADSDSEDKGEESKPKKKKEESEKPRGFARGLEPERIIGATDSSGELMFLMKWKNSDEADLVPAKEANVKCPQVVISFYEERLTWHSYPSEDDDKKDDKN
Method in brief: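 Measured as loss of AlphaScreen luminescence from streptavidin donor and nickel acceptor beads (10 ug/mL final) bridging HP1-beta and biotin-H3(1-18)K9me3, each 50 nM. Compounds met the preassembled complex for 30 min at RT.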

[15] = biological target: D(1A) dopamine receptor (Homo sapiens) (UniProt P21728); assay: HTS Assay for Allosteric Agonists of the Human D1 Dopamine Receptor: Primary Screen for Antagonists (AID 488983);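 also: calcium flux response to an EC80 dopamine challenge measured with no-wash dye; % is scaled to controls: 0 for no effect and ±100 for the full control effect; nearly all actives have a fitted effect of over 65% in size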
Method in brief: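 Screening of inducible HEK293 T-REx D1 cells: compound first, EC80 dopamine 180 s later, each phase read kinetically for calcium over 180 s.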

[16] = qHTS for Inhibitors of Cell Surface uPA Generation: Validation Assay (AID 493164);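 also: RAW 264.7 macrophage cells exposed to compound for 18 h; 0% is about no effect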
Method in brief: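 RAW 264.7, 4000 cells/well, o/n plating; cpd 7-pt 1:5 dilution 2.45 nM–38.3 uM final; 18 h, 37 C/5% CO2; ATP-Lite, 5 s luminescence exposure.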

[17] = biological target: Galactokinase (Homo sapiens) (UniProt P51570); assay: qHTS Validation Assay for Inhibitors of Human Galactokinase (GALK) (AID 493189); also: 0% is about no effect
Chain of Galactokinase (Homo sapiens) (P51570 whole entry, looked up): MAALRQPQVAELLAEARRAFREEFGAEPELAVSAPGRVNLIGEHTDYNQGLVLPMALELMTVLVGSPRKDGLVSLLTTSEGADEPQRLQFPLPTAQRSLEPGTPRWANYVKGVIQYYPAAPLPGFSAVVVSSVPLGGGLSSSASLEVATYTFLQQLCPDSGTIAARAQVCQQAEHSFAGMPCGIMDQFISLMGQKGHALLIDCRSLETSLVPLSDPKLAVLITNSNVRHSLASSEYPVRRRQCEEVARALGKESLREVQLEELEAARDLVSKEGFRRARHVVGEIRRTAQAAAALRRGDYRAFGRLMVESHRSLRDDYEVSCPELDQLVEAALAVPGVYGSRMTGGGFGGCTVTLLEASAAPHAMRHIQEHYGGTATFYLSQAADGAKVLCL
Method in brief: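 Compounds were pin-transferred into ATP buffer, then GALK-galactose mix was added (final 5 nM enzyme, 100 uM galactose, 35 uM ATP). After 1 h at room temperature, remaining ATP was measured luminescently.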

[18] = biological target: ATP-dependent 6-phosphofructokinase (Trypanosoma brucei brucei) (UniProt O15648); assay: qHTS Assay to Find Inhibitors of T. brucei phosphofructokinase: hit validation (AID 492961);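 also: luminescence reports ADP formed as PFK phosphorylates fructose-6-phosphate with ATP; series mostly up to about 51 µM; % is scaled to controls: 0 for no effect and ±100 for the full control effect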
Chain of ATP-dependent 6-phosphofructokinase (Trypanosoma brucei brucei) (O15648 whole entry, looked up): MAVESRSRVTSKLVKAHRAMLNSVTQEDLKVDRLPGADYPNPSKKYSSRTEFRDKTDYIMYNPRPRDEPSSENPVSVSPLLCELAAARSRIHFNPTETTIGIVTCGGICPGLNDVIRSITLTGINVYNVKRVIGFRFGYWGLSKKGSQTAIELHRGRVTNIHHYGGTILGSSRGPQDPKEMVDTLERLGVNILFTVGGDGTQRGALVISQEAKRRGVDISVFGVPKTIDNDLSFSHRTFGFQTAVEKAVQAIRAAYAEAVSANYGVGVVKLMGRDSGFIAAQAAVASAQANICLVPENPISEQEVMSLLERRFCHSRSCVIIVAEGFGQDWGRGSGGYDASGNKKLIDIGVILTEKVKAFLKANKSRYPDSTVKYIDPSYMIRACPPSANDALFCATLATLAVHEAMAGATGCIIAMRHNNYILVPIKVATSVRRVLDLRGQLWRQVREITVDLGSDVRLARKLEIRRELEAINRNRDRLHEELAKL
Method in brief: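 Percent activity derived from corrected luminescence, normalized between 0x and 1x enzyme controls, then fitted to concentration-response curves. Conditions: 1.25 nM PFK, 0.1 mM ATP, 0.5 mM F6P, 45 min RT.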

[19] = biological target: ATPase family AAA domain-containing protein 5 (Homo sapiens) (UniProt Q96QE3); assay: Validation screen for small molecules that inhibit ELG1-dependent DNA repair in human embryonic kidney (HEK293T) cells expressing luciferase-tagged ELG1 (AID 493107);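 also: cells co-treated with the DNA-damaging agent 5-fluorouridine alongside compound; series mostly up to about 46 µM; % is scaled to controls: 0 for no effect and ±100 for the full control effect; inhibitors lower the ELG1-luciferase luminescence signal; nearly all actives have a fitted effect of over 70% in size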
Method in brief: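 Quantitative HTS in HEK293T cells carrying luciferase-tagged ELG1, stimulated with 5-fluorouridine alongside compound for 16 hr. Loss of luciferase signal marks inhibition of ELG1 response.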

CN1CCN2c3ccccc3Cc3ccccc3C2C1 (stereo not given)
-3.01%: viability change [11]
inactive: outcome [1] | Potency [2] | Potency [3] | outcome [4] | outcome [5] | outcome [6] | Potency [7] | Potency [8] | Potency [9] | activation [10] -4.88% | Potency [11] | Potency [12]

Nc1ccn([C@H]2CC[C@@H](CO)O2)c(=O)n1
inactive: outcome [1] | Potency [13] | Potency [3] | Potency [14] | outcome [4] | outcome [5] | outcome [6] | Potency [7] | Potency [8] | Potency [15] | Potency [9] | activation [10] 0.938% | Potency [11] | outcome [16] | Potency [17] | Potency [12]
-1.24%: viability change [11]

O=C(CCCN1CCC(O)(c2ccc(Cl)cc2)CC1)c1ccc(F)cc1
2.46%: viability change [11]
inactive: outcome [1] | outcome [4] | outcome [6] | Potency [9] | activation [10] 4.81% | Potency [11] | outcome [16] | Potency [17] | Potency [12]

CS(=O)(=O)CCNCc1ccc(-c2ccc3ncnc(Nc4ccc(OCc5cccc(F)c5)c(Cl)c4)c3c2)o1
inactive: Potency [18]

CC(=O)OCC(CCn1cnc2cnc(N)nc21)COC(C)=O
inactive: Potency [18]

CCOC(=O)Nc1ccc(NCc2ccc(F)cc2)nc1N
inactive: outcome [1] | outcome [4] | outcome [5] | outcome [6] | Potency [7] | Potency [8] | Potency [15] | Potency [18] | Potency [9] | Potency [19] | outcome [16] | Potency [12]
39.8 µM (active) and inactive: Potency [3]

COc1ccccc1OCC(O)CN1CCN(CC(=O)Nc2c(C)cccc2C)CC1 (stereo not given)
-3.01%: viability change [11]
inactive: Potency [2] | Potency [13] | Potency [3] | Potency [14] | outcome [4] | outcome [5] | outcome [6] | Potency [7] | Potency [8] | Potency [15] | Potency [9] | activation [10] 0.375% | Potency [11] | outcome [16] | Potency [17] | Potency [12]

CN1C2CCC1CC(OC(=O)C(CO)c1ccccc1)C2 (stereo not given)
inactive: Potency [3] | outcome [4] | outcome [5] | Potency [7] | Potency [8] | Potency [15] | Potency [9] | Potency [11] | outcome [16] | Potency [17] | Potency [12]
0.769% and 1.89%: viability change [11]

CC1(CN2CCC(n3c(=O)[nH]c4ccccc43)CC2)OCc2ccccc2-n2cccc21 (stereo not given)
inactive: Potency [18]

CN1CCC(=C2c3ccccc3C=Cc3ccccc32)CC1
inactive: outcome [1] | Potency [2] | Potency [3] | outcome [6] | Potency [7] | Potency [8] | Potency [9] | Potency [11] | outcome [16] | Potency [17] | Potency [12]
17%: viability change [11]

CC[C@@]1(O)C(=O)OCc2c1cc1n(c2=O)Cc2cc3c(CN(C)C)c(O)ccc3nc2-1
inactive: Potency [18]

CC(C)NCC(O)c1ccc(O)c(O)c1 (stereo not given)
-5.16%: viability change [11]
active: Potency [14] 10.6 nM
inactive: outcome [1] | Potency [13] | Potency [3] | outcome [4] | outcome [5] | outcome [6] | Potency [7] | Potency [8] | Potency [15] | Potency [9] | activation [10] 0.688% and 0.188% | Potency [11] | outcome [16] | Potency [17] | Potency [12]
